Consider 40 compounds from PubChem BioAssay (NCATS).

Where “and” joins values, the source holds several entries; their conditions need not be identical. Identical values can stand only once. Records with an inconclusive call do not appear. A call without a number means that no potency is given here. Calls of active or inactive are those of the source. Calls come from the whole dose curve; as a rule, active = well fitted inhibition curve with a large enough effect; inconclusive = small, poorly fitted or top-dose-only effect; inactive = flat fitted curve, though single readings scatter.
Potency is the fitted concentration of half-maximal effect.

This experiment concerns astro (control astrocytes). Nature of the experiment: Drug repurposing screens with cells derived from glioblastoma tumor samples (AID 1345199). Note: nearly all actives have a fitted effect of over 40% in size. Conditions: viability, ATP luminescence, 48 h; series mostly up to 45.9 µM. As to the method:
CD133+ cells were isolated from GBM patient biopsies and cultured as neurospheres. Neurospheres from four patients were used to screen the NCATS pharmaceutical collection (NPC) library of approved drugs and bioactive compounds. […] The neurospheres were incubated with drugs for 48 hours in 1536-well format, then assayed with an ATP content cell viability assay. […] These hits were cherry picked to confirm activity in the four original GBM lines screened plus three other slower growing GMB lines (unable to yield enough cells for a full primary screen). Variable activities of the confirmed primary hits in the different GBM patient lines were observed. The patient line 206 responded to the greatest number of compounds and line 923 responded to the least amount of active compounds.
For the compound `Cc1cn([C@H]2C=C[C@@H](CO)O2)c(=O)[nH]c1=O`, the Potency entry is “inactive”.

Take `O=C(Nc1ccc([N+](=O)[O-])cc1Cl)c1cc(Cl)ccc1O`: the Potency is 0.282 µM (active).

As to `CCc1cccc2c3c([nH]c12)C(CC)(CC(=O)O)OCC3` (stereo not given), the Potency entry was “inactive”.

`NC(CO)C(=O)NNCc1ccc(O)c(O)c1O` (stereo not given): the Potency result was “inactive”.

Take `CN1CCN(CCCN2c3ccccc3Sc3ccc(Cl)cc32)CC1`: the Potency was 20 µM (active).

For `CC(C)(Oc1ccc(C2CC2(Cl)Cl)cc1)C(=O)O` (stereo not given), the Potency result was “inactive”.

As to `Cn1c(=O)c2c(ncn2C)n(C)c1=O`, the Potency result is “inactive”.

On to `Cc1cn([C@H]2C[C@H](N=[N+]=[N-])[C@@H](CO)O2)c(=O)[nH]c1=O`, for which the Potency result is “inactive”.

For the compound `CCCCc1oc2ccccc2c1C(=O)c1cc(I)c(OCCN(CC)CC)c(I)c1`, the Potency was 28.2 µM (active) and 20 µM (active).

Turning to `COc1nc(C)nc(Cl)c1NC1=NCCN1`, the Potency result is “inactive”.

Turning to `OCCN(CCO)c1nc(N2CCCCC2)c2nc(N(CCO)CCO)nc(N3CCCCC3)c2n1`, the Potency result is “inactive”.

As to `CCN1CCCC1CNC(=O)c1cc(S(=O)(=O)CC)c(N)cc1OC` (stereo not given), the Potency entry was “inactive”.

On to `O=c1c(-c2ccc(O)cc2)coc2cc(O)cc(O)c12`, for which the Potency is 10 µM (active).

`CN(Cc1cnc2nc(N)nc(N)c2n1)c1ccc(C(=O)N[C@@H](CCC(=O)O)C(=O)O)cc1`: the Potency entry was “inactive”.

As to `CN(C)CCC=C1c2ccccc2C=Cc2ccccc21`, the Potency result was “inactive”.

With `O=C1c2c(O)ccc(O)c2C(=O)c2c(NCCNCCO)ccc(NCCNCCO)c21`, the Potency was 5.01 µM (active).

As to `NC(=O)NO`, the Potency entry is “inactive”.

On to `OCCN1CCN(CCCN2c3ccccc3Sc3ccc(C(F)(F)F)cc32)CC1`, for which the Potency is 22.4 µM (active).

Regarding `Cc1cnc(C(=O)NCCc2ccc(S(=O)(=O)NC(=O)NC3CCCCC3)cc2)cn1`, the Potency result was “inactive”.

On to `CCCNCC(O)COc1ccccc1C(=O)CCc1ccccc1` (stereo not given), for which the Potency entry was “inactive”.

Take `CCC1(c2ccccc2)C(=O)NCNC1=O`: the Potency entry was “inactive”.

On to `O=C1N(c2ccccc2)c2ccccc2C1(Cc1ccncc1)Cc1ccncc1`, for which the Potency entry is “inactive”.

Take `CS(=O)(=O)Nc1ccc([N+](=O)[O-])cc1Oc1ccccc1`: the Potency entry is “inactive”.

Turning to `CN(C)c1nc(N(C)C)nc(N(C)C)n1`, the Potency result is “inactive”.

On to `COc1ccc2[nH]cc(CCNC(C)=O)c2c1`, for which the Potency result is “inactive”.

As for `NC12CC3CC(CC(C3)C1)C2`, the Potency result was “inactive”.

As for `CN1C(C(=O)Nc2ccccn2)=C(O)c2ccccc2S1(=O)=O`, the Potency entry is “inactive”.

For the compound `Cc1ccc(-c2cc(C(F)(F)F)nn2-c2ccc(S(N)(=O)=O)cc2)cc1`, the Potency result is “inactive”.

`CC[C@@]1(O)C(=O)OCc2c1cc1n(c2=O)Cc2cc3c(CN(C)C)c(O)ccc3nc2-1`: the Potency is 17.8 µM (active).

On to `C[C@](N)(Cc1ccc(O)c(O)c1)C(=O)O`, for which the Potency result is “inactive”.

For the compound `O=C(c1ccc(OCCN2CCCCC2)cc1)c1c(-c2ccc(O)cc2)sc2cc(O)ccc12`, the Potency is 17.8 µM (active).

As for `COc1ccccc1OCCNCC(O)COc1cccc2[nH]c3ccccc3c12` (stereo not given), the Potency result is “inactive”.

Turning to `CC[N+](CC)(CC)CCOc1cccc(OCC[N+](CC)(CC)CC)c1OCC[N+](CC)(CC)CC`, the Potency result is “inactive”.

On to `NCCCCCC(=O)O`, for which the Potency result was “inactive”.

Regarding `COc1cc2nc(N3CCN(C(=O)c4ccco4)CC3)nc(N)c2cc1OC`, the Potency is 25.1 µM (active).

As for `CCC1(C)CC(=O)NC1=O` (stereo not given), the Potency entry was “inactive”.

In the case of `CC(C)Cc1ccc(C(C)C(=O)O)cc1` (stereo not given), the Potency result was “inactive”.

As for `COc1cc2nc(N(C)CCCNC(=O)C3CCCO3)nc(N)c2cc1OC` (stereo not given), the Potency result was “inactive”.

On to `CC12CC3CC(C)(C1)CC(N)(C3)C2`, for which the Potency result was “inactive”.

Consider `CN(CCOc1ccc(NS(C)(=O)=O)cc1)CCc1ccc(NS(C)(=O)=O)cc1`, for which the Potency entry was “inactive”.
